High-throughput results: PubChem, National Center for Advancing Translational Sciences (NCATS)
The entries come from a sample that favours hits as a whole.
LmPK inh = blocks Leishmania mexicana pyruvate kinase activity | Q27686 | purified LmPK, Kinase-Glo ATP luminescence, 1 h | Potency, µM (highest dose often 57.5 µM), for inactives: at the highest dose activity change, negative = inhibition, actives largely listed as inhibitors | 290,000 compounds, 0.37% hits | AID 1721; note: potency is the fitted concentration of half-maximal effect; % is set by controls: 0 for no effect and ±100 for the full control effect
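qHTS format; LmPK 0.1 nM; substrates PEP 0.5 mM and ADP 0.1 mM. One-hour room-temperature incubation, then coupled luciferase luminescence; 0.5 nM enzyme wells mark activation.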
RE007 growth inh = less growth of the S. pombe RE007 Vpr strain; S. pombe RE007 Vpr strain, BacTiter-Glo ATP luminescence, 24 h; Potency, µM (doses to about 92.2 µM), without a hit: at the highest dose activity change, negative = less growth, usual class: inhibitors; 360,000 compounds, 0.21% hits; AID 651644; active = well fitted falling curve with a large enough effect; inconclusive = small, poorly fitted or top-dose-only effect; inactive = no such curve, though single readings can be large or run the other way; note: potency is the fitted concentration of half-maximal effect; % is set by controls: 0 for no effect and ±100 for the full control effect; nearly all actives have a fitted effect of over 50% in size
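Fission yeast RE007 carrying one integrated HIV-1 vpr copy, seeded at OD 0.01 in PMG+AL medium with 23 nL pinned compound. Grown 24 h at 30 degrees; viability read by BacTiter-Glo luminescence after 5 min.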
Tb PYK inh = blocks Trypanosoma brucei pyruvate kinase | Q57TT1 | TbPYK enzyme, Kinase-Glo Plus ATP luminescence, 45 min | Potency, µM (series often up to 76.8 µM), for the others: at the highest dose activity, negative = inhibition, actives largely listed as inhibitors | 410,000 compounds, 0.12% hits | AID 624173; note: potency is the fitted concentration of half-maximal effect; % is set by controls: 0 for no effect and ±100 for the full control effect; nearly all actives have a fitted effect of over 50% in size
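Luminescence from Kinase-Glo Plus, added after a 45-minute room-temperature reaction, served as the end-point read-out. The enzyme and substrate were preincubated with compound before ADP (130 uM final) initiated turnover. Concentration-effect curves came from normalized qHTS data.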
FBPA Giardia inh = inhibitors of Giardia lamblia fructose-1,6-bisphosphate aldolase. A8B2U2. purified Giardia FBPA. Potency, µM (doses to about 59.6 µM), for inactives: at the top dose activity, negative = inhibition, hits mostly inhibitors. 290,000 compounds, 0.71% hits; note: potency is the fitted concentration of half-maximal effect; % is set by controls: 0 for no effect and ±100 for the full control effect; nearly all actives have a fitted effect of over 55% in size
Target sequence (A8B2U2 whole entry, looked up): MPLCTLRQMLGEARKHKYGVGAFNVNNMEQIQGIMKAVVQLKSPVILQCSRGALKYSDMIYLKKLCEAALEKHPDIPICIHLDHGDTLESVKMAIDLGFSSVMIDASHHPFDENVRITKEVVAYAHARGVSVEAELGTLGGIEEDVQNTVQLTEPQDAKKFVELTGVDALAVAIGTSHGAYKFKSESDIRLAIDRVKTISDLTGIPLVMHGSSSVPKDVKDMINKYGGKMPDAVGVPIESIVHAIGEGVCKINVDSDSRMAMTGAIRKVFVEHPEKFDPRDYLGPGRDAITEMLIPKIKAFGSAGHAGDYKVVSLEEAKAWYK
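40 nM FBPA preincubated 10 min at RT with compound (up to 57.5 uM final), then substrate plus GAPDH/TPI/NAD/arsenate coupling and diaphorase/resazurin added. Fluorescence read after 20 min at RT, 525/598 nm.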
Shiga toxin inh = Shiga toxin inhibition | AID 2315 | Vero cells, Shiga toxin protein synthesis inhibition reporter | inhibition, % at 38.7 µM | 290,000 compounds, 9.2% hits; in the data active = inhibition mostly above about 28%, no sharp cut-off; inactive = mostly below about 43%; note: 0% is about no effect
Cycloheximide cs = affects cycloheximide protein synthesis inhibition readout, counter-screen. cell reporter, cycloheximide protein synthesis inhibition counterscreen. max response, %. 300,000 compounds, 12% hits; in the data active = max response mostly above about 13%, no sharp cut-off; inactive = mostly below about 14%; note: read at 38.3 µM for the half of the compounds with a filed dose; 0% is about no effect
* = called active by the depositor; ? = inconclusive; · = not tested or not shown; [ ] = another dose, or the depositor's remark. Unless noted, calls come from the whole dose curve; as a rule, active = well fitted curve in the direction sought with a large enough effect; inconclusive = small, poorly fitted or top-dose-only effect, or another doubt; inactive = no such curve, though single readings can be large; an effect the other way counts as inactive or inconclusive.

SMILES | LmPK inh | RE007 growth inh | Tb PYK inh | FBPA Giardia inh | Shiga toxin inh | Cycloheximide cs
O=[N+]([O-])c1cccc(N=NN(CCO)c2cccc([N+](=O)[O-])c2)c1 | 2% | -14% | 0% | -5% | -8 | -2
CCOc1ccc2nc(NC(=O)c3cc(=O)c4ccc(C)cc4o3)sc2c1 | · | · | -7% | · | · | ·
CC(=O)N1CCN(c2ccc(NC(=O)c3ccco3)cc2Cl)CC1 | -8% | 24% | -4% | · | 43* | 17*
Nn1c(SCC(=O)Nc2ccc3c(c2)OCO3)nnc1-c1ccccc1 | 7% | 8% | 3% | 1% | 27 | 22*
Cc1ccc([N+](=O)[O-])cc1NC(=S)NC(=O)CC(C)(C)C | 2% | 5% | 3% | 2% | 15 | 4
Cc1ccnc(NC(=O)COc2ccc3oc4c(c3c2)CCCC4)c1 | 2% | -18% | -10% | 1% | 66* | 43*
C[C@@H]1OC2C3=C(C(=O)[C@H]4O[C@@H]4[C@H]3O)[C@@H]1[C@H]1[C@H](C)OC=C3[C@H](O)[C@H]4O[C@H]4/C(=N\OCc4ccccc4)[C@@]321 | · | · | · | -4%[12.9 µM] | · | ·
CC(=O)c1cc(C(=O)NC2CCCc3c2cnn3-c2cc(C)cc(C)c2)[nH]n1 (stereo not drawn) | 0% | 5% | 0% | · | 35* | 29*
Cn1cccc1/C=N/n1c(-c2ccc(C(C)(C)C)cc2)n[nH]c1=S | 20µM* | 13% | ? | · | -13 | 20
CN(CC(=O)Nc1ccc(F)cc1Cl)Cc1cccs1 | -2% | 18% | -2% | 1% | 24 | 8
CN(C)c1ccc(/C=N/OC(=O)Nc2ccccc2Cl)cc1 | 3% | 6% | -2% | -7% | 95* | 22*
Cc1ccc(C(=O)/C=C/c2ccc3ncccc3c2)cc1 | -4% | ? | -2% | -6% | 47* | 48*
O=C1C(=O)N(C2CCN(C(=O)c3ccc(F)cc3)CC2)CCN1Cc1ccc(F)cc1 | · | · | -4% | · | · | ·
COc1ccc(NC(=O)NC2CCCCCCC2)cc1 | 1% | -1% | -5% | -11% | 61* | 45*
COc1ccc(-n2ncc3c(NCC4CCCO4)ncnc32)cc1 (stereo not drawn) | -6% | 3% | -3% | -3% | 95* | 68*
CC(C)(C)C1CCc2c(sc(NC(=O)CSc3ncn[nH]3)c2C#N)C1 (stereo not drawn) | 1% | -27% | -12% | -9% | 21 | 14*
Nc1c(-c2ccccc2)cnc2cc(-c3ccccc3)nn12 | 10% | -15% | -8% | -2% | 36* | 24*
COC(=O)N1CC=CC1(C)C(=O)NCc1ccc(C)o1 (stereo not drawn) | · | · | · | -16% | · | ·
COc1ccc(-c2nc(-c3ccc(Br)cc3)no2)c(OC)c1 | -4% | -7% | -3% | 0% | 197* | 39*
O=C(c1csnn1)N1CCC2(CC1)CCN(c1ccccc1)CC2 | · | · | 1% | 0% | · | ·
CCC(=O)N/N=C/c1ccc(-c2ccc([N+](=O)[O-])cc2)o1 | 0% | 9% | -4% | -2% | -7 | 8
COCCCn1c(SCc2ccccc2F)nc2c(sc3ccccc32)c1=O | · | · | -2% | · | · | ·
Cc1ccc(C(=O)N2CCN(c3ccc(NC(=O)c4ccc(Br)o4)cc3)CC2)cc1 | 1% | 12% | -9% | -6% | -24 | -3
CC(C)C[C@@H](CC(=O)N[C@@H](CCC(=O)O)CC(=O)O)NC(=O)[C@@H]1CCCC[C@H]1NC(=O)C[C@@H](NC(=O)C[C@H](Cc1ccccc1)NC(=O)[C@@H]1CNCC[C@H]1N)C(C)C | · | · | · | -6% | · | ·
CCOC(=O)c1c(NC(=O)c2cc(-c3ccc(Br)cc3)on2)sc(C(C)=O)c1C | · | · | 1% | · | · | ·
CC1CCC(NC(=O)CCC(=O)N2CC(C)Oc3ccccc32)CC1 (stereo not drawn) | -1% | 1% | 0% | 15% | 21 | 15*
Cc1ccc(CSc2nnc(NC(=O)C3COc4ccccc4O3)s2)cc1 (stereo not drawn) | 1% | -8% | -1% | 20% | -3 | 2
CC(=O)Oc1cccc(/C=C2\Sc3ccccc3C2=O)c1 | ? | -20% | -6% | -5% | 51* | 28*
O=C(NCc1ccco1)c1cc2sccc2n1Cc1ccccc1 | 3% | -4% | 1% | -12% | 36* | 56*
